TbREL1 primary = TbREL1 inhibition, primary screen; P86926; inhibition, % at 9.66 µM; actives 0.49% (n = 89,000); TbREL1 RNA ligation, FRET fluorescence; AID 1117264;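 active = inhibition above the mean inhibition across all screened compounds plus 3 SD, cut at about 11% in these data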
Target sequence (P86926 whole entry, looked up): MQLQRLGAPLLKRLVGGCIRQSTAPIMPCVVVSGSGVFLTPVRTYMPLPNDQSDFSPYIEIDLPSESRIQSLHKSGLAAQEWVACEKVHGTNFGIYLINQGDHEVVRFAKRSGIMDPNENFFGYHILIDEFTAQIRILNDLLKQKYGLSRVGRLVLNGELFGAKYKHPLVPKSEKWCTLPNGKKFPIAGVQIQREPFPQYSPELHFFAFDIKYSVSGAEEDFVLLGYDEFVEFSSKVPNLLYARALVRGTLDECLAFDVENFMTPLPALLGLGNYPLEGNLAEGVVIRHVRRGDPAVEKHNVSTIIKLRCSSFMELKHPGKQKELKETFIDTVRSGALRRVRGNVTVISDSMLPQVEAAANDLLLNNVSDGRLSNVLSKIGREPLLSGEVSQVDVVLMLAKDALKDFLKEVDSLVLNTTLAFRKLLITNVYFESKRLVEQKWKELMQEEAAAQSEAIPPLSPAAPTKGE
TbREL1 confirm = TbREL1 inhibition, confirmation | shares compounds with TbREL1 primary | TbREL1 RNA ligation, FRET fluorescence | inhibition, % at 9.66 µM | actives 37% (n = 390) | AID 1117282;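 active = mean inhibition across replicates above a set limit taken from the earlier primary screen, cut at about 11% in these data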
A number is an active result; i = inactive. The entries come from a sample that favours hits as a whole.

SMILES	TbREL1 primary	others
CC(=O)c1ccc2c(c1)C1C=CCC1C(c1ccc(S(=O)(=O)N3CCOCC3)cc1)N2 (centres undefined)	i
N#Cc1ccc(Cn2ccc3ccc(-c4ccc5ccn(C(=O)c6ccccc6)c5c4)cc32)cc1	i
CC(C)CSc1ncccc1-c1nc2ccccc2[nH]1	i
COc1ccc(CNS(=O)(=O)c2cc3c(cc2Br)CC(C)N3C(C)=O)cc1 (centres undefined)	i
CCCNC(=O)c1ccc2nc(-c3ccccc3)c(-c3ccccc3)nc2c1	i
O=C(COc1ccc2ccccc2c1)Nc1cccc2cccnc12	i
COc1ccc(CN(CCN2CCOCC2)C(=O)c2cc(F)ccc2F)cc1OC	i
O=C(Cc1ccccc1)Nc1nnc(-c2cccnc2)s1	i
CN1C2=N[C@@H](c3ccc4ccccc4c3)CC(=O)N2/C(=C\c2ccccc2)[C@H]1c1ccccc1	i
C/C(=N\NC(=O)CNc1cccc(C)c1)c1ccc(Br)s1	i
O=C1CCC(CNc2ccccc2)N1c1ccccc1 (centres undefined)	i
COC(=O)[C@]12C[C@H](CC(=O)N3CCSCC3)C(=O)N(Cc3ccc(Cl)cc3Cl)C1=C[C@H](C(C)C)O[C@@H]2C1CC1	i
COC(=O)C1=C(C)N(C)C(=NCc2ccccc2C(F)(F)F)NC1c1ccc(C(F)(F)F)cc1 (centres undefined)	12	TbREL1 confirm=i
Cc1cc(-c2cc(NC(=O)Cc3c[nH]c4ccccc34)ccc2Nc2cccnc2)ccc1F	i
Cc1ccc(-c2nnc3n2N=C(c2ccc(-c4ccccc4)cc2)CS3)cc1	27	TbREL1 confirm=i
O=C(CN1C(=O)c2ccccc2C1=O)Nc1cccc2cccnc12	i
COc1ccc2nc(C)cc(NCc3cccc(C(F)(F)F)c3)c2c1	13	TbREL1 confirm=16
Cc1cc(C(=O)N/N=C/c2ccc(O)c(O)c2O)c(C)n1-c1ccccc1	i
CCOC(=O)[C@]12CCCC=C1N(Cc1ccc(OC)cc1)C(=O)[C@@H]2CC(=O)NCCc1ccccc1OC	i
CC(=O)Nc1ccccc1NC(=O)COc1cccc2ccccc12	i
NC(=O)c1ccc(NC(=O)COc2ccc(-n3cnnn3)cc2)cc1	i
C/C(CC(=O)Nc1ccccn1)=N\NC(=O)c1ccc2ccccc2c1	i
COCCOc1ccc(C(F)(F)F)cc1NC(=O)CN1C(=O)NC(C)(c2ccc3c(c2)OCO3)C1=O (centres undefined)	i
CN(C)S(=O)(=O)c1cccc(C(=O)N/N=C\c2ccc(-c3ccccn3)cc2)c1	i
CC(C)(C)N(NC(=O)NCCCl)C(=O)c1ccccc1Cl	i
SMILES	TbREL1 primary	others
O=C(Nc1ccc2c(c1)Cc1ccccc1-2)NC1CCCCN(Cc2ccc(Cl)cc2)C1=O (centres undefined)	i
O=C(Nc1ccon1)c1ccc(S(=O)(=O)N2CCOCC2)cc1	13	TbREL1 confirm=i
COc1ccc(NS(=O)(=O)c2ccc3c(c2)[C@H]2C=CC[C@H]2[C@@H](c2ccc(C(=O)O)cc2)N3)cc1	15	TbREL1 confirm=17
O=C(CSc1nnc(-c2cccnc2)n1-c1ccccc1)Nc1cccc2ccccc12	i
O=C(NCc1cccnc1)O[C@H]1CC[C@@]23CCCN2C(=O)CCC[C@H]3C1	i
O=C(CNc1ccc2ccccc2c1)N/N=C/c1ccccn1	i
Cn1cccc1CC(=O)NN=C/C=C\c1ccco1	67	TbREL1 confirm=i
O=C(CCN1CCCCCC1)Nc1cccc(Cl)c1	i
Nc1ccc2c(c1)C(=O)C(=O)c1ccccc1-2	61	TbREL1 confirm=87
COC(=O)C1=C(C)N(Cc2ccccc2)C(=NCc2ccc(OC)cc2)N[C@H]1c1ccccc1	i
COc1ccc(-n2c(SCC(=O)Nc3ccc(S(=O)(=O)Nc4nccs4)cc3)nnc2-c2ccco2)cc1	i
O=C1/C(=C\c2ccco2)SC(=S)N1c1ccccc1	i
Cc1oc2c(c1C(=O)c1ccccc1)C(=O)C(=O)c1ccccc1-2	29	TbREL1 confirm=66
O=C(CCN1C(=O)S/C(=C/c2ccccc2)C1=O)Nc1ccc(O)c(C(=O)O)c1	13.6	TbREL1 confirm=15.3
O=C(O)COCC(=O)Nc1ccc(-n2cnnn2)cc1	12	TbREL1 confirm=i
O=C(OCCOc1ccc(Br)cc1)c1cnccn1	i
COCCCNC(=O)C[C@H]1C[C@@]2(C(=O)OC)C(=C[C@H](C(C)C)O[C@@H]2C2CC2)N(Cc2ccc(Cl)cc2Cl)C1=O	i
O=C1CN(C(=O)C2CCCCC2)C=CN1CCc1ccccc1Br	i
O=C(O)CCCNC(=O)Nc1ccccc1	i
CCN1C(=NCC(C)C)N[C@@H](c2cccc(C(F)(F)F)c2)C(C(=O)OC)=C1C	i
O=C(c1ccc(-c2ccccc2)cc1)N1CCC(C(=O)N2CCCC2)CC1	i
Cc1cc(C)cc(NC(=O)NC2CCN(S(=O)(=O)c3ccc(F)cc3)CC2)c1	i
CCOC(=O)c1cccc(NC(=O)CN(C)S(=O)(=O)c2ccc(Cl)s2)c1	i
Cc1ccc2nc(N(CCCN(C)C)C(=O)c3ccc(S(=O)(=O)N4CCc5ccccc5C4)cc3)sc2c1	i
CC(=O)N1CCc2cc(Br)c(S(=O)(=O)NCc3ccc(Cl)cc3)cc21	i
SMILES	TbREL1 primary	others
COc1cc(Cn2cc([C@]34C[C@H]5C(=O)N(C)CC(=O)N5[C@H]3N(S(=O)(=O)c3ccccc3)c3ccccc34)c3ccccc32)cc(OC)c1	i
NC(=O)c1ccccc1OCc1nc2ccccc2s1	i
COc1ccc2c(c1)NC(=O)[C@@]2(CCN1C(=O)c2ccccc2C1=O)c1[nH]c2ccccc2c1CCN1C(=O)c2ccccc2C1=O	i
COc1ccc2c3c([nH]c2c1)[C@]1(CCNC=O)Nc2ccccc2C1=NCC3	11.5	TbREL1 confirm=i
O=C(NCCc1c[nH]c2ccccc12)OCc1cn(Cc2ccccc2Cl)nn1	i
COC(=O)C1=C(C)N(Cc2ccccc2)C(=S)NC1c1cccc(OC)c1 (centres undefined)	i
COC(=O)C1=C(C)N(Cc2ccccc2C(F)(F)F)C(=NCc2ccc(C(F)(F)F)cc2)NC1c1ccccc1 (centres undefined)	15.9	TbREL1 confirm=18.3
O=C(Cc1ccccc1)NC1CCCc2c1cnn2-c1ccc(F)cc1F (centres undefined)	11	TbREL1 confirm=i
CCCCCCC(=O)NC1CCCCN(Cc2ccc(C)cc2)C1=O (centres undefined)	i
Fc1ccc(-c2csc(N3CCOCC3)n2)cc1	i
CCCN1CCCCC(NC(=O)COCc2ccccc2)C1=O (centres undefined)	i
Cc1cccc(NCC(=O)N/N=C/c2cccc(Br)c2)c1	12	TbREL1 confirm=i
Nc1ccccc1SCc1cn2cccnc2n1	i
O=C(NCCC1=CCCCC1)C1CCN(S(=O)(=O)c2ccccc2[N+](=O)[O-])CC1	i
CCN(CC)C(=O)CSc1nnc(-c2ccc(C(C)(C)C)cc2)n1Cc1ccco1	i
Cc1ccccc1CS(=O)(=O)Cc1ccc(C(=O)Nc2cccc(Cl)c2F)o1	i
CCCC1CCC2(CCCN2CCOC(=S)Nc2cccc(Cl)c2)CC1 (centres undefined)	i
COC(=O)[C@]12CCCCC=C1N(Cc1ccc(OC)cc1)C(=O)[C@@H]2CC(=O)NCc1cccc(C(F)(F)F)c1	i
O=C(C1CCCN(S(=O)(=O)c2cccc3ccccc23)C1)N1CCN(Cc2ccccc2)CC1 (centres undefined)	i
COc1cccc2sc(N(CCCN(C)C)C(=O)c3ccc(S(=O)(=O)N4CCc5ccccc5C4)cc3)nc12	i
Cc1cc(N2CCN(CCO)CC2)n2nc(C)nc2n1	i
Nc1ccc(-c2nc3ccc([N+](=O)[O-])cc3[nH]2)cc1	i
